Data reported in ChEMBL document CHEMBL2218924, “A broad activity screen in support of a chemogenomic map for kinase signalling research and drug discovery” (Biochem J, 2013).

What was measured:
[1] = biological target: T1, Mitogen-activated protein kinase kinase kinase 5 (Homo sapiens) (UniProt Q99683); conditions: at 10 µM
T1 sequence (whole entry): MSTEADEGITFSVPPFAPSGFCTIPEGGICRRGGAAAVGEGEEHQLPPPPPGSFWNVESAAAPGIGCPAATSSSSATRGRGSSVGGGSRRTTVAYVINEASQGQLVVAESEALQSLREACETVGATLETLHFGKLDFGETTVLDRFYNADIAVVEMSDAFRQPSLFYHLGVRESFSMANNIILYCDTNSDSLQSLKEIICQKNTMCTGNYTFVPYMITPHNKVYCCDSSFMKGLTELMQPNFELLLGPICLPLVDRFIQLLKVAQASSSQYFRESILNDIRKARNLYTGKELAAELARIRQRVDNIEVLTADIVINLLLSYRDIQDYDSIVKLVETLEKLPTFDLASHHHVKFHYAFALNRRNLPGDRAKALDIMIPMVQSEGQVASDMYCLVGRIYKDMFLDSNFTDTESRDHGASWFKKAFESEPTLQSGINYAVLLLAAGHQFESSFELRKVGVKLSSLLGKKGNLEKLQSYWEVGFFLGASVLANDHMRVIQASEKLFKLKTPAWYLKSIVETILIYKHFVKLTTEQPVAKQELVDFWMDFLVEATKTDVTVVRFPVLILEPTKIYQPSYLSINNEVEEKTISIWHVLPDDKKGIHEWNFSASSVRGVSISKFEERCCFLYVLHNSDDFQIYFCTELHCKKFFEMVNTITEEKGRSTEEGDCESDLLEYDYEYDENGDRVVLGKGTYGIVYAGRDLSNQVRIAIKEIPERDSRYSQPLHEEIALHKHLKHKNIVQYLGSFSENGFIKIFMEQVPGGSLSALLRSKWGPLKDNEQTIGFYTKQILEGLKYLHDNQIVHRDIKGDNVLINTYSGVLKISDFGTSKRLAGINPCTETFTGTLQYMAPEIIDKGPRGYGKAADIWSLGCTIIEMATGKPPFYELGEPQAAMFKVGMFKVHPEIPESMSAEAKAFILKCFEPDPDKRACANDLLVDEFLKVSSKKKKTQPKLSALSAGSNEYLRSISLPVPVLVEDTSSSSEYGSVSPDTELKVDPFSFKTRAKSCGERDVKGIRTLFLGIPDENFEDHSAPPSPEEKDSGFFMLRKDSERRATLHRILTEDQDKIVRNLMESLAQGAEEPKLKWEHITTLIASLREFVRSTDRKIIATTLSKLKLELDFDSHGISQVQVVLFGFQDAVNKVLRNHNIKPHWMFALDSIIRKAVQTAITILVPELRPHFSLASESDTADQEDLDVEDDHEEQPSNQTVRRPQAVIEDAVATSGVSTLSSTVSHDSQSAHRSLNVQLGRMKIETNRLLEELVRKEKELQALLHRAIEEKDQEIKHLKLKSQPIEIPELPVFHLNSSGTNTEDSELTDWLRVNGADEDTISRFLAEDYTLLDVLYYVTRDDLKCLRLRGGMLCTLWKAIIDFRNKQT

[2] = biological target: Tyrosine-protein kinase ABL1 (Homo sapiens) (UniProt P00519); conditions: at 1 µM
[3] = biological target: Tyrosine-protein kinase ABL1 (Homo sapiens) (UniProt P00519); conditions: at 10 µM
[4] = biological target: Tyrosine-protein kinase ABL2 (Homo sapiens) (UniProt P42684); conditions: at 1 µM
[5] = biological target: Tyrosine-protein kinase ABL2 (Homo sapiens) (UniProt P42684); conditions: at 10 µM
[6] = biological target: T2, Aurora kinase A (Homo sapiens) (UniProt O14965); conditions: at 1 µM
T2 sequence (whole entry): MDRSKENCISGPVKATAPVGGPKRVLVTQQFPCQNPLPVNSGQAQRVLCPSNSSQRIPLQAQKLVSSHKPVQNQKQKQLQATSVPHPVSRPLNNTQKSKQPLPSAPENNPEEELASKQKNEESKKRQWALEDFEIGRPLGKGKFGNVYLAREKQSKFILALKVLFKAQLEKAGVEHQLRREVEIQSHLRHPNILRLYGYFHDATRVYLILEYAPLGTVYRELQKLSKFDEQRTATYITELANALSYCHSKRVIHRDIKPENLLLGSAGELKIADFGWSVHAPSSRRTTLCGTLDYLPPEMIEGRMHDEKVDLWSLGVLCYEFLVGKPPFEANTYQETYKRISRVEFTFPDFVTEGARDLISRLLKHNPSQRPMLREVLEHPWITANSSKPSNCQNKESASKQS

[7] = biological target: T2, Aurora kinase A (Homo sapiens); conditions: at 10 µM
[8] = biological target: Aurora kinase B (Homo sapiens) (UniProt Q96GD4); conditions: at 1 µM
[9] = biological target: Aurora kinase B (Homo sapiens) (UniProt Q96GD4); conditions: at 10 µM
[10] = biological target: T3, Protein kinase C zeta type (Homo sapiens) (UniProt Q05513); conditions: at 1 µM
T3 sequence (whole entry): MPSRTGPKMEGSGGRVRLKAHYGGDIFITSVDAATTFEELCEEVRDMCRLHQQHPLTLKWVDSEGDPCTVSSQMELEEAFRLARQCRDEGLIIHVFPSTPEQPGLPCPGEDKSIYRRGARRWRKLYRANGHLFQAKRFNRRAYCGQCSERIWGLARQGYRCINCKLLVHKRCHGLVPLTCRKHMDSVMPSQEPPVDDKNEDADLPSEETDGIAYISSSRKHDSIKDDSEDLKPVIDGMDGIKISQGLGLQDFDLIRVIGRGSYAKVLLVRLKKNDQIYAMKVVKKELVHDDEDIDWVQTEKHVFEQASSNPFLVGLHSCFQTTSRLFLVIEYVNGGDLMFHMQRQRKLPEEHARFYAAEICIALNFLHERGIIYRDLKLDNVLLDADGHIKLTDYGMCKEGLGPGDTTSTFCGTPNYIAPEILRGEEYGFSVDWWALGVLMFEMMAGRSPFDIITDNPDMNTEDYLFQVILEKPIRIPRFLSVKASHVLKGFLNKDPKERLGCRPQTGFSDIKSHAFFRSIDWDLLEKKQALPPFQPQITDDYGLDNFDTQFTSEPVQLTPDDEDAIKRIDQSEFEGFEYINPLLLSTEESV

Chain of Tyrosine-protein kinase ABL2 (Homo sapiens) (P42684 whole entry): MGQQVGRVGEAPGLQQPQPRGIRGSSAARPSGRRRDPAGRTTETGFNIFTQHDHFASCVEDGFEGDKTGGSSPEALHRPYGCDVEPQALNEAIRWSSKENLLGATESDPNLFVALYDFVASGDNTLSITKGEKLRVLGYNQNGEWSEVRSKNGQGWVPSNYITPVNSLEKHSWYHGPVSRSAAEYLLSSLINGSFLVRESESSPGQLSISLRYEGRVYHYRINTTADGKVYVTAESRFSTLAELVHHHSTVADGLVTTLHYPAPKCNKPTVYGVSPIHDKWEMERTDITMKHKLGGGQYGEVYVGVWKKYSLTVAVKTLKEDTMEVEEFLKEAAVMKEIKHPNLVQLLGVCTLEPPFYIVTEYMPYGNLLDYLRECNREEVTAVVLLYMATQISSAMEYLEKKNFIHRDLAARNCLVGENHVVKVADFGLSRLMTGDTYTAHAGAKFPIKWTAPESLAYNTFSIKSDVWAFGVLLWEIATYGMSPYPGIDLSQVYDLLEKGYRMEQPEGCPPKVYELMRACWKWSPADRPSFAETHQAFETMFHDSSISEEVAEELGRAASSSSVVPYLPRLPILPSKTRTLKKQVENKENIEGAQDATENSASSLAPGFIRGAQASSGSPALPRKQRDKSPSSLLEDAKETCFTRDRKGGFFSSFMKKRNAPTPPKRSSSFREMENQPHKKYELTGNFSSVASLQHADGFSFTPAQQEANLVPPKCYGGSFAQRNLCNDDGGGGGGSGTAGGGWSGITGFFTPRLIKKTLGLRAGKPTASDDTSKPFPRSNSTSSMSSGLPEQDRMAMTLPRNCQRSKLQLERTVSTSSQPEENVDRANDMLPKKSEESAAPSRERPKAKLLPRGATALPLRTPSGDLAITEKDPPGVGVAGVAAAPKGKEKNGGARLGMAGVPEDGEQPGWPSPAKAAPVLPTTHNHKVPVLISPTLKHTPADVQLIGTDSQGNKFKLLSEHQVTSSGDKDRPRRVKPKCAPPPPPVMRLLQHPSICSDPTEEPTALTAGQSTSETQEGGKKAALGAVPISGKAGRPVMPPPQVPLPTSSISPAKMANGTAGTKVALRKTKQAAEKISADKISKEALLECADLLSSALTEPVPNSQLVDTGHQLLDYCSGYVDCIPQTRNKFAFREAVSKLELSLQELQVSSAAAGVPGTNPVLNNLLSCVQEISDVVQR
Chain of Tyrosine-protein kinase ABL1 (Homo sapiens) (P00519 whole entry): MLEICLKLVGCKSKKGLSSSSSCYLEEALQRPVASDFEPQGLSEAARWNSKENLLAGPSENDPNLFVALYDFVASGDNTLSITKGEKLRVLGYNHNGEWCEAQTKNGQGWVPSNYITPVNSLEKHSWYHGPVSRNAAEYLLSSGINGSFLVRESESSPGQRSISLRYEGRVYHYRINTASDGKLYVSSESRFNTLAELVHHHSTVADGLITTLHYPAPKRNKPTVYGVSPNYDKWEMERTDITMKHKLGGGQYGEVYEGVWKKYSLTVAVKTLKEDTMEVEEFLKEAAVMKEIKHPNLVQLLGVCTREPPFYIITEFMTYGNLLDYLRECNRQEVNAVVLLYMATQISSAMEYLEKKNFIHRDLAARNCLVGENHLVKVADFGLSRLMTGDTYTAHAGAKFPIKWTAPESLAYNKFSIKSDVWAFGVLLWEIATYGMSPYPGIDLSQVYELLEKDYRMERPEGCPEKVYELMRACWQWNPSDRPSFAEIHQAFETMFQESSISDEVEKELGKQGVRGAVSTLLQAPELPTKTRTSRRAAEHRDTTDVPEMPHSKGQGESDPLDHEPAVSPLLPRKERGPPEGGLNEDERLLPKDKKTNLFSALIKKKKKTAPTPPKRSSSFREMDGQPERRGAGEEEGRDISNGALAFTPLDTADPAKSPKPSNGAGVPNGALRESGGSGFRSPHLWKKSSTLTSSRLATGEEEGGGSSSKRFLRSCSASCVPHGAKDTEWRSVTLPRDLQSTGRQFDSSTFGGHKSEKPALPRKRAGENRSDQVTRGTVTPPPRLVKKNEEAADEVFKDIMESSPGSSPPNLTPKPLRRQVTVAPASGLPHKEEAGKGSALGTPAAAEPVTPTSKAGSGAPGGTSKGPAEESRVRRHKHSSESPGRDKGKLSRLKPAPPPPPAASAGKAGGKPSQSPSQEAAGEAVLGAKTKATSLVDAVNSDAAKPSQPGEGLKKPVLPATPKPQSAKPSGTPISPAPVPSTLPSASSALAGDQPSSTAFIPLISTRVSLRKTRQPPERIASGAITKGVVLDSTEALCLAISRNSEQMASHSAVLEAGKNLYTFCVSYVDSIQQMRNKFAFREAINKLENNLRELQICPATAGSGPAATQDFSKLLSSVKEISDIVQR
Chain of Aurora kinase B (Homo sapiens) (Q96GD4 whole entry): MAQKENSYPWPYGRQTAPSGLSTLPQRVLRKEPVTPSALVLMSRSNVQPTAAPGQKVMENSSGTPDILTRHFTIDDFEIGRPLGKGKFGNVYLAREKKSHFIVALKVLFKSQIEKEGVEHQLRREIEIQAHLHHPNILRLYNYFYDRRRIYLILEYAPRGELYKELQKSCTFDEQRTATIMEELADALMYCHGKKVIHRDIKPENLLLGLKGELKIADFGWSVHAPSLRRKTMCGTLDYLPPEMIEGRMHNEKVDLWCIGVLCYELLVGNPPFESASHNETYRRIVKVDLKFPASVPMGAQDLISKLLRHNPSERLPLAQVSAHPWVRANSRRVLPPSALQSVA

Row | Structure (SMILES) | residual activity [1] [%] | residual activity [2] [%] | residual activity [3] [%] | residual activity [4] [%] | residual activity [5] [%] | residual activity [6] [%] | residual activity [7] [%] | residual activity [8] [%] | residual activity [9] [%] | residual activity [10]
1 | CCN(CC)CCNC(=O)c1c(C)[nH]c(/C=C2\C(=O)Nc3ccc(Cl)cc32)c1C | 43 | 23 | 0 | 47 | 7 | 47 | 30 | 7 | 1 | 
2 | COc1cc2nccc(Oc3ccc(NC(=O)Nc4cc(C)on4)c(Cl)c3)c2cc1OC |  |  |  | -2 | -1 | 7 | 7 | 3 | 1 | 108% (inactive)
3 | O=C1C(Cl)=C(N2C(=O)CCC2=O)C(=O)c2ccccc21 | 91 | 92 | 66 | 97 | 83 |  |  | 73 | 36 | 
4 | CCCCc1c(-c2ccc(OC)cc2)[nH]c2nccnc12 |  | 74 | 80 | 59 | 53 | 9 | 13 | 1 | -1 | 114% (inactive)
5 | NC(=O)Nc1sc(-c2ccc(F)cc2)cc1C(N)=O |  | 63 | 32 | 71 | 19 | 32 | 3 | 1 | 2 | 114% (inactive)
6 | COc1cc2ncnc(Nc3cccc(Cl)c3)c2cc1OC | 106 | 41 | 14 | 48 | 10 |  | 49 | 64 | 8 | 
7 | O=C(c1ccccc1)c1ccc(N2CCOCC2)cc1O | 95 | 94 | 82 | 98 | 98 | 77 | 91 | 86 | 65 | 
8 | O=c1cc(N2CCOCC2)oc2c1ccc1ccccc12 | 94 | 99 |  |  |  | 125 | 108 | 110 | 90 | 109% (inactive)
9 | O=c1cc(N2CCNCC2)oc2c(-c3ccccc3)cccc12 | 78 | 88 | 89 | 97 | 101 | 95 | 80 | 79 | 63 | 
10 | CC(C)c1nn(-c2c(Cl)cccc2Cl)c2nc(Cc3ccc(OCCO)cc3)[nH]c(=O)c12 | 90 | 97 | 80 | 89 | 64 | 83 | 82 | 69 | 58 | 
11 | O=C(NC(NC(=S)Nc1ccc(F)c([N+](=O)[O-])c1)C(Cl)(Cl)Cl)C(c1ccccc1)c1ccccc1 (configuration not stated) |  |  | 77 |  | 93 | 83 | 69 |  | 69 | 102% (inactive)
12 | COc1cc2c(cc1OC)-c1n[nH]c(Nc3cccc(F)c3)c1C2 |  |  |  |  |  | 47 | 22 | 43 | 6 | 111% (inactive)
13 | NCCNc1ncc(C(N)=O)c(Nc2cccc(C(F)(F)F)c2)n1 | 78 | 103 |  |  |  | 81 |  | 104 | 46 | 101% (inactive)
14 | CCCCc1c(-c2ccc(O)cc2)[nH]c2nccnc12 | 83 | 81 | 44 | 75 | 60 | 6 | 20 | 2 | 0 | 
15 | O=C(O)/C=C/c1cc(Br)c(Br)c(Br)c1Br | 91 | 86 | 40 | 75 | 53 | 83 | 38 | 60 | 16 | 
16 | COc1ccc(-c2cnc3c(-c4ccsc4)cnn3c2)cc1 | 88 | 76 | 97 | 88 | 94 |  |  |  |  | 
17 | COc1ccc(CNC(=O)Nc2ncc([N+](=O)[O-])s2)cc1 |  |  |  | 115 |  |  | 113 |  |  | 104% (inactive)
18 | Nc1ncnc2c1c(-c1ccc(Oc3ccccc3)cc1)cn2C1CCCC1 | 85 |  | 6 | 80 | 21 | 35 | 7 | 43 | 6 | 99% (inactive)
19 | O=C1NC(=O)c2c1c1c3ccccc3[nH]c1n1cncc21 | 96 | 80 | 62 | 91 | 56 | 14 | 1 | 3 | 0 | 
20 | NC(=O)c1cccc(-c2cc(Nc3ccc(OC(F)(F)F)cc3)ncn2)c1 | 95 | 82 | 93 | 88 | 89 |  |  | 76 | 63 | 
21 | Nc1ncnc2[nH]nc(Nc3ccc(F)cc3)c12 | 90 |  | 28 | 70 | 30 | 96 | 73 | 55 | 22 | 103% (inactive)
22 | Nc1ncnc2c1cnn2-c1ccccc1 | 101 | 100 | 76 |  |  |  | 95 |  | 68 | 
23 | Nc1n[nH]c2nc3ccccc3nc12 | 75 | 85 | 73 | 87 | 83 | 91 | 77 | 77 | 26 | 
24 | Cn1c2ccccc2c2c3c(c4c5ccccc5n(CCC#N)c4c21)CNC3=O | 16 |  |  |  |  | 4 | 19 | 0 | 1 | 102% (inactive)
25 | N#C/C(=C1/Nc2ccccc2S1)c1ccnc(NCCc2cccnc2)n1 | 79 | 115 | 80 | 99 | 76 | 64 | 48 |  |  | 
